Of roughly 7,900 targets only a part is listed; those with a hit were picked by preference. About 0.6% of all pairs of compound and target were hits.
Experiments:
Experiment in all cases: log2 fold change, soluble protein after heating vs DMSO (PISA); higher = thermal stabilisation; K562 cells, 10 uM, 30 min; active = over 0.2 and 3.5 SD of the protein, either way, in both replicates (recomputed)
[1] = compound: CC[C@@H]1C(=O)N(C)c2cnc(Nc3ccc(C(=O)NC4CCN(C)CC4)cc3OC)nc2N1C1CCCC1
Outline: (§1)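 Soluble protein was defined as the supernatant after 21,000xg for 90 min. It came from K562 cells at 2×10^6 cells/mL given 10 μM compound for 30 min, heated in aliquots for 3 min across 48°C-58°C, pooled, and extracted in PBS with 0.5% NP-40 at 4°C, and was quantified by TMTpro 16plex LC-MS/MS with equalised channel sums. Thermal stability against control samples, from duplicates, is reported as log2 fold change.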

[2] = compound: CC[C@@H]1C(=O)N(C)c2cnc(Nc3ccc(C(=O)N[C@H]4CC[C@H](N5CCN(CC6CC6)CC5)CC4)cc3OC)nc2N1C(C)C [volasertib]
Outline: as §1

[3] = compound: CC[C@H](C)N1C=C(C2=C(C=C(C=C21)C3=CN=C(C=C3)N4CCNCC4)C(=O)NCC5=C(C=C(NC5=O)C)C)C
Outline: as §1

[4] = compound: CC[C@H](C)[C@@H](C(=O)N[C@@H]([C@@H](C)O)C(=O)N[C@@H](CC(C)C)C(=O)[C@]1(CO1)C)NC(=O)[C@H]([C@@H](C)CC)N(C)C(=O)C [epoxomicin]
Outline: as §1

[5] = compound: CCn1c(C(=O)N(C2CC2)C2CC2)cc2c3c(ncn3C)c(Nc3cc(C)n(C)n3)nc21
Outline: as §1

[6] = compound: CCn1cc(-c2ccnc3[nH]c(-c4cccc(CN(C)C)c4)cc23)c(-c2ccc(NC(=O)N(C)C)cc2)n1
Outline: as §1

[7] = compound: CN(C)CC(=O)Nc1ccc2[nH]c(=O)c3ccccc3c2c1
Outline: as §1

[8] = compound: CN(CCOC1=CC=C(C=C1)C[C@H]2C(=O)NC(=O)S2)C3=CC=CC=N3 (racemic) [rosiglitazone]
Outline: as §1

[9] = compound: CN1C2=C(C3=C1C(=O)N(N=C3)CC4=CC(=CC=C4)N)SC(=C2)S(=O)C
Outline: as §1

[10] = compound: CN1CCC(CNc2ccc3ncc(-c4cccc(OC(F)(F)F)c4)n3n2)CC1
Outline: as §1

Measured: log2 fold change

GCSH (UniProt P23434)
active: [10] -0.338
inactive: [1] 0.055 | [2] 0.065 | [3] -0.078 | [4] 0.005 | [5] 0.05 | [6] 0.023 | [7] 0.028 | [8] 0.053 | [9] 0.012

FNTA (UniProt P49354)
inactive: [1] 0.123 | [3] 0.006 | [4] 0.019 | [5] 0.032 | [6] -0.074 | [7] 0.012 | [8] 0.036 | [9] -0.03 | [10] 0.015
active: [2] 0.362

GLUL (UniProt P15104)
inactive: [1] 0.049 | [2] 0.113 | [3] -0.041 | [4] 0.081 | [5] 0.045 | [6] 0.014 | [7] -0.032 | [8] -0.022 | [9] -0.032 | [10] 0.017

HDAC2 (UniProt Q92769)
inactive: [1] 0.024 | [2] -0.051 | [3] 0.026 | [4] -0.049 | [5] -0.049 | [6] -0.001 | [7] -0.003 | [8] 0 | [9] -0.041 | [10] 0.056

GTF2A1 (UniProt P52655)
inactive: [1] -0.012 | [2] 0.061 | [3] -0.051 | [4] 0.201 | [5] 0.019 | [6] 0.035 | [7] -0.006 | [8] -0.029 | [9] -0.018 | [10] -0.051

HBZ (UniProt P02008)
Chain of UniProt P02008 (P02008 whole entry, looked up): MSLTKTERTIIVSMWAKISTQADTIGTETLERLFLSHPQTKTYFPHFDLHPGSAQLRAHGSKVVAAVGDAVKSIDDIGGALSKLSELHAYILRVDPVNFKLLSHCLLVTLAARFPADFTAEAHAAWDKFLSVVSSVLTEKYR
inactive: [1] 0.03 | [2] -0.065 | [3] -0.026 | [5] 0.061 | [6] -0.021 | [7] 0.019 | [8] -0.005 | [9] -0.012 | [10] 0.016
active: [4] 0.288

GNS (UniProt P15586)
Chain of UniProt P15586 (P15586 whole entry, looked up): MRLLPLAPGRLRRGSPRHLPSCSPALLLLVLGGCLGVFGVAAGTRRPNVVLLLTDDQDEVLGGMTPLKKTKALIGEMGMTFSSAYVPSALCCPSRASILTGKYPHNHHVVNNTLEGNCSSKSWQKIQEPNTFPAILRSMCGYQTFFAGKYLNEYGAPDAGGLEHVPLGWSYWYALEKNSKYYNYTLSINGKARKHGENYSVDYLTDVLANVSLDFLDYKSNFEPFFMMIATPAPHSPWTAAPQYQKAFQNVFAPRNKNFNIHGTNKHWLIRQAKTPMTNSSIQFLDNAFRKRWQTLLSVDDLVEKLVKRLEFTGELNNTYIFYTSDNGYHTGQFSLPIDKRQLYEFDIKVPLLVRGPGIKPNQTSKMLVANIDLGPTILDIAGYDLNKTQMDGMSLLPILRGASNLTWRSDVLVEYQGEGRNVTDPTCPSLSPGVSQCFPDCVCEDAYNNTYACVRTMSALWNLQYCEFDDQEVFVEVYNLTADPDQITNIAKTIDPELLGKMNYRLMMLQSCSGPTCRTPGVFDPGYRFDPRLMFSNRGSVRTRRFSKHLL
inactive: [2] -0.181 | [3] -0.045 | [4] -0.012 | [5] 0.018 | [6] -0.003 | [7] -0.007 | [8] -0.005 | [9] -0.016
active: [1] -0.272 | [10] -0.408

HSPA8 (UniProt P11142)
Chain of UniProt P11142 (P11142 whole entry, looked up): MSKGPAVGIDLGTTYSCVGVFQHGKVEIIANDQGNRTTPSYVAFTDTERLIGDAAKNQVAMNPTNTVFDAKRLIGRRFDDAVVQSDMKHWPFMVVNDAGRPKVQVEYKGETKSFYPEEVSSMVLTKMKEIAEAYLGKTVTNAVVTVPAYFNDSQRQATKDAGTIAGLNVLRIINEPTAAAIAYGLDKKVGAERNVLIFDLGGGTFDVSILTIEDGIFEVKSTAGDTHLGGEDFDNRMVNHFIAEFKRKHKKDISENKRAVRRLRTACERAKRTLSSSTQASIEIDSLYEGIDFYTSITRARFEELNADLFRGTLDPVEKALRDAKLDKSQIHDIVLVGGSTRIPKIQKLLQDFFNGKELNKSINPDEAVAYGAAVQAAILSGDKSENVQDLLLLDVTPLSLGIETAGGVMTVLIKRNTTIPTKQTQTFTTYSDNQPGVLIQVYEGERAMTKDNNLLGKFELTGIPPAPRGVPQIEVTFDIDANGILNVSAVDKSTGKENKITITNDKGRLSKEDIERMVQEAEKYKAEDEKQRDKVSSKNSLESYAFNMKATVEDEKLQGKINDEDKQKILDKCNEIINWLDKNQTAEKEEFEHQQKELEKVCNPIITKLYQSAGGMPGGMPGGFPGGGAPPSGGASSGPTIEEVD
inactive: [1] 0.001 | [2] 0.113 | [3] -0.007 | [4] 0.008 | [5] 0.012 | [6] -0.002 | [7] -0.037 | [8] -0.019 | [9] -0.034 | [10] 0.079

GSK3A (UniProt P49840)
inactive: [1] -0.067 | [2] 0.002 | [3] 0.002 | [4] 0 | [5] 0.025 | [6] -0.101 | [7] -0.008 | [8] 0.017 | [9] -0.066 | [10] 0.033

HSD17B12 (UniProt Q53GQ0)
Chain of UniProt Q53GQ0 (Q53GQ0 whole entry, looked up): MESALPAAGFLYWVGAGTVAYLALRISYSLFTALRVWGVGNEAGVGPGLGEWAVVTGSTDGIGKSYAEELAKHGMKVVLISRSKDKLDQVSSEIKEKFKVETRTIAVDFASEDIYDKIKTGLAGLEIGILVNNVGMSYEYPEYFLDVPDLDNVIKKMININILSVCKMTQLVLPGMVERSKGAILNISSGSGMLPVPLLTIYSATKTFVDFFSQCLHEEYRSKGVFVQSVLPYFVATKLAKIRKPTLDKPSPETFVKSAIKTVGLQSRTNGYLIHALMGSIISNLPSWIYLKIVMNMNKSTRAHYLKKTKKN
inactive: [1] -0.046 | [2] -0.183 | [3] 0 | [4] -0.013 | [5] -0.036 | [6] -0.104 | [7] 0.01 | [8] -0.016 | [9] -0.039 | [10] 0.037

GTF3A (UniProt Q92664)
inactive: [1] -0.128 | [2] -0.028 | [3] 0.074 | [4] -0.101 | [5] -0.024 | [6] -0.263 | [7] 0.049 | [8] 0.071 | [9] 0.016
active: [10] -0.447

HDAC7 isoform 5 (UniProt Q8WUI4)
Chain of UniProt Q8WUI4 (Q8WUI4 whole entry, looked up): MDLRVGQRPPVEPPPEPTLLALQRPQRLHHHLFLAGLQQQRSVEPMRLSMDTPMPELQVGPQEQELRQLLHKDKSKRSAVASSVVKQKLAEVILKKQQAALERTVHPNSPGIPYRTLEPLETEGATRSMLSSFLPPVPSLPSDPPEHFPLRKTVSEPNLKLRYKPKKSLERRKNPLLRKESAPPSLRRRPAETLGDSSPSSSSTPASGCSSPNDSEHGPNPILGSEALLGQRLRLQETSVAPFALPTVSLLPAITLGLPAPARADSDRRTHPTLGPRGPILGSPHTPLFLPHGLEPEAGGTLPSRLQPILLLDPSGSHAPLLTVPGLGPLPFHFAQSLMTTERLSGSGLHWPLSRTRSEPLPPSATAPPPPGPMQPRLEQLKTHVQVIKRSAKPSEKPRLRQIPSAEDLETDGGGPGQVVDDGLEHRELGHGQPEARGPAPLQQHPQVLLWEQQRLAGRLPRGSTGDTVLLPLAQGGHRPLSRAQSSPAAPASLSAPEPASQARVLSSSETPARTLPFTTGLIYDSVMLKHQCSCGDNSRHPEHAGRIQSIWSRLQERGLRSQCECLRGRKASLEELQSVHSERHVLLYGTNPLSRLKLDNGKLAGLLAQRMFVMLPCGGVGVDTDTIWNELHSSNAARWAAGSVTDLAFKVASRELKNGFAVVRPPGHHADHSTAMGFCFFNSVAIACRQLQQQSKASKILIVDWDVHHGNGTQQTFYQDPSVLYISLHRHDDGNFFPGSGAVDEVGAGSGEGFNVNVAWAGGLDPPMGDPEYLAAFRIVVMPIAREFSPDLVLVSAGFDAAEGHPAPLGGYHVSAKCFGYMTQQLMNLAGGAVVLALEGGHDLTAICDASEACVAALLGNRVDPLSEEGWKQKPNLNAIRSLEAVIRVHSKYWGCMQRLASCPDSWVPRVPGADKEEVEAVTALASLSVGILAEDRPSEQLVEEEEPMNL
inactive: [1] 0.051 | [2] 0.01 | [3] 0.007 | [4] 0.016 | [5] -0.031 | [6] -0.058 | [7] 0.059 | [8] 0.011 | [9] -0.053 | [10] -0.123

FHOD1 (UniProt Q9Y613)
inactive: [1] 0.127 | [2] -0.055 | [3] 0.075 | [4] -0.171 | [5] -0.148 | [6] 0.093 | [7] -0.048 | [8] 0.039 | [9] 0.372 | [10] -0.022

GSTT1 (UniProt P30711)
Chain of UniProt P30711 (P30711 whole entry, looked up): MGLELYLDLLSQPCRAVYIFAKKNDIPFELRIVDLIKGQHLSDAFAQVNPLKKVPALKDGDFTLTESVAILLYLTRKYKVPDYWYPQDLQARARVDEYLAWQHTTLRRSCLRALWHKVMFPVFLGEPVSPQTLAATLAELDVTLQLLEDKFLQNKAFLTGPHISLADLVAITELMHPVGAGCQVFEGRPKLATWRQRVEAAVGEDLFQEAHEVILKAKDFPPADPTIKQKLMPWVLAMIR
inactive: [1] 0.02 | [2] -0.057 | [3] -0.038 | [4] 0.203 | [5] -0.019 | [6] 0.019 | [7] -0.034 | [8] -0.024 | [9] -0.058 | [10] -0.002

HMGCR isoform 3 (UniProt P04035)
inactive: [1] -0.007 | [2] -0.019 | [3] -0.07 | [5] -0.04 | [6] 0.015 | [7] -0.023 | [8] -0.006 | [9] -0.009 | [10] 0.272
active: [4] 0.356

HRC (UniProt P23327)
Chain of UniProt P23327 (P23327 whole entry, looked up): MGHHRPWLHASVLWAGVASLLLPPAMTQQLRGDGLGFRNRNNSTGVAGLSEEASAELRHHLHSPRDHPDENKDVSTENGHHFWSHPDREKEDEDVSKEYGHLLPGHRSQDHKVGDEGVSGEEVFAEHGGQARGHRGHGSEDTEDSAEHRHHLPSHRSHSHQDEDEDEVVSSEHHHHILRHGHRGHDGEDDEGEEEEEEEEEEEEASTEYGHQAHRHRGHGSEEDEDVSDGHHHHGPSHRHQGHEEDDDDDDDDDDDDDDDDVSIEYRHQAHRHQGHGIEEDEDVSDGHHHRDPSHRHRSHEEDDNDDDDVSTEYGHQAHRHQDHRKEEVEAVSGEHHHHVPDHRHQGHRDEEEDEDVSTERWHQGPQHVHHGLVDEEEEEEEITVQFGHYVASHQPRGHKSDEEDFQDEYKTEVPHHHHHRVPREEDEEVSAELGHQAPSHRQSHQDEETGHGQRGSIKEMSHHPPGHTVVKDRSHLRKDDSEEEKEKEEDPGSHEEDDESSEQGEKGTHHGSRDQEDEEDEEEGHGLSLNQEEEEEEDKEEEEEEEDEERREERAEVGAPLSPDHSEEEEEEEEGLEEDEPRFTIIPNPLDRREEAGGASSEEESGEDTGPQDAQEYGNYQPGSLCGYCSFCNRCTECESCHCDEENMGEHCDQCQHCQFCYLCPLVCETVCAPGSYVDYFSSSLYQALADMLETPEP
inactive: [1] 0.01 | [2] 0.043 | [3] -0.014 | [4] -0.061 | [5] -0.016 | [6] -0.023 | [7] 0.005 | [8] -0.008 | [9] -0.107 | [10] -0.013

GSTM4 (UniProt Q03013)
inactive: [1] 0.202 | [2] 0.095 | [3] 0.039 | [4] -0.009 | [5] 0.036 | [6] -0.063 | [7] 0.025 | [8] -0.24 | [9] -0.054 | [10] -0.182

HDAC6 (UniProt Q9UBN7)
inactive: [1] 0.013 | [2] 0.005 | [3] 0.014 | [4] -0.069 | [5] -0.074 | [6] -0.157 | [7] 0.068 | [8] -0.065 | [9] 0.058 | [10] -0.04

GMEB2 (UniProt Q9UKD1)
active: [2] -0.282
inactive: [1] 0.05 | [3] 0.062 | [4] 0.156 | [5] -0.059 | [6] -0.048 | [7] 0.018 | [8] 0.145 | [9] -0.03 | [10] -0.075

GLUD2 (UniProt P49448)
inactive: [1] 0.13 | [2] 0.252 | [3] 0.068 | [4] -0.07 | [5] 0.034 | [6] -0.219 | [7] 0.021 | [8] 0.002 | [9] -0.022 | [10] 0.071

HMGN1 (UniProt P05114)
Chain of UniProt P05114 (P05114 whole entry, looked up): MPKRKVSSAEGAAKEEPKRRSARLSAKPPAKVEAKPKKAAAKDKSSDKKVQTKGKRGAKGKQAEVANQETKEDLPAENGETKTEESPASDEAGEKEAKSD
inactive: [1] 0.054 | [2] 0.141 | [3] -0.044 | [4] -0.008 | [5] 0.063 | [6] 0.045 | [7] -0.094 | [8] -0.027 | [9] 0.039 | [10] 0.101

HHEX (UniProt Q03014)
inactive: [1] 0.027 | [2] 0.07 | [3] 0.053 | [4] 0.164 | [5] 0.019 | [6] 0.05 | [7] 0.234 | [8] -0.029 | [9] 0.117 | [10] -0.023

HMG20A (UniProt Q9NP66)
inactive: [1] 0.083 | [2] -0.155 | [3] 0.029 | [4] -0.107 | [5] -0.031 | [6] 0 | [7] 0.053 | [8] 0.017 | [9] 0.143 | [10] -0.003

FBXO3 (UniProt Q9UK99)
Chain of UniProt Q9UK99 (Q9UK99 whole entry, looked up): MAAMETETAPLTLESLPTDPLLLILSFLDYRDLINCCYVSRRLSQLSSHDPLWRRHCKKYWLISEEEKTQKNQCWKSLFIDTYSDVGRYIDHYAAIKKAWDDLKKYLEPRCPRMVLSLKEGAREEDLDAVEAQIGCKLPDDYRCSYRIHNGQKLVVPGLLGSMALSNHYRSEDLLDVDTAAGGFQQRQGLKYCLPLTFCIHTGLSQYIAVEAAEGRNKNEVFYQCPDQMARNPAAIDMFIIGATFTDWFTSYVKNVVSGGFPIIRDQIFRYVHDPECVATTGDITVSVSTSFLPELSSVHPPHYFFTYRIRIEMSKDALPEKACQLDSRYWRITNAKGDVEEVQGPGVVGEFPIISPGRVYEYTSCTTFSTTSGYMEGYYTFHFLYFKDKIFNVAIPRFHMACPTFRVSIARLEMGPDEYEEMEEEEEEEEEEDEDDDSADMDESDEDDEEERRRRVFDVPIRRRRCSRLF
inactive: [1] 0.041 | [2] 0.042 | [3] 0.052 | [4] 0.007 | [5] 0.001 | [6] -0.074 | [7] -0.03 | [8] 0.045 | [9] 0.023 | [10] -0.038

FDPS (UniProt P14324)
Chain of UniProt P14324 (P14324 whole entry, looked up): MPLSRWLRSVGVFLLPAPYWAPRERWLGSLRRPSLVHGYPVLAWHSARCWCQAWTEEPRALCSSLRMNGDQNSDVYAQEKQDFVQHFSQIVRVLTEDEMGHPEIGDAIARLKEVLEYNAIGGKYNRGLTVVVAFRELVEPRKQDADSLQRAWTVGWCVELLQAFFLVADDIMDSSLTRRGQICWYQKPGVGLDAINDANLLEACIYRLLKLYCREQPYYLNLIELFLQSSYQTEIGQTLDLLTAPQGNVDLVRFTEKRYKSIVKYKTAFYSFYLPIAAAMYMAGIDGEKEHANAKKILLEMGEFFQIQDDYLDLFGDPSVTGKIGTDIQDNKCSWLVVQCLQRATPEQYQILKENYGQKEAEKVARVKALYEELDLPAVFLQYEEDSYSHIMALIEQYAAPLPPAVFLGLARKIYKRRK
inactive: [1] -0.059 | [2] -0.191 | [3] 0.075 | [4] 0.028 | [5] -0.054 | [6] -0.277 | [7] 0.111 | [8] 0.235 | [9] -0.034
active: [10] -0.608

GALNT4 (UniProt Q8N4A0)
active: [2] -0.334 | [10] -0.367
inactive: [1] -0.062 | [3] -0.032 | [4] -0.041 | [5] -0.032 | [6] -0.031 | [7] 0.007 | [8] 0.051 | [9] -0.007

GABARAPL1 isoform 2 (UniProt Q9H0R8)
inactive: [2] -0.186 | [3] 0.035 | [4] -0.029 | [5] -0.037 | [6] 0.007 | [7] 0.034 | [8] 0.03 | [9] -0.135 | [10] -0.187
active: [1] -0.303

FMC1 (UniProt Q96HJ9)
Chain of UniProt Q96HJ9 (Q96HJ9 whole entry, looked up): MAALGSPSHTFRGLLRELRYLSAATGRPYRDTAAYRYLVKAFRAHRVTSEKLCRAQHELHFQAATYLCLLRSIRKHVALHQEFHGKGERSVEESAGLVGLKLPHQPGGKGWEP
inactive: [1] 0.04 | [2] 0.102 | [3] -0.039 | [4] 0.059 | [5] -0.102 | [6] 0.046 | [7] -0.057 | [8] 0.044 | [9] -0.01 | [10] -0.02

GID4 (UniProt Q8IVV7)
Chain of UniProt Q8IVV7 (Q8IVV7 whole entry, looked up): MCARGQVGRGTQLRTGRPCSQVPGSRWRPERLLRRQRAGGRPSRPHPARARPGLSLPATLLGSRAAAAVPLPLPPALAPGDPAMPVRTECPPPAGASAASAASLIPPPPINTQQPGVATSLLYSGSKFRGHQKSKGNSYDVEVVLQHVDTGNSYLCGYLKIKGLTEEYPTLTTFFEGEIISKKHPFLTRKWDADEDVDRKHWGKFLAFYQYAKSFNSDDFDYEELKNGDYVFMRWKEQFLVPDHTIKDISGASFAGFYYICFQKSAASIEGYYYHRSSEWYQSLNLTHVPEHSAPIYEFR
inactive: [1] 0.082 | [2] 0.037 | [3] 0.044 | [4] -0.019 | [5] 0.08 | [6] 0.116 | [7] -0.21 | [8] 0.003 | [9] -0.093 | [10] -0.006

HK2 (UniProt P52789)
active: [2] -0.813
inactive: [1] -0.156 | [3] 0.086 | [4] 0.049 | [5] -0.127 | [6] 0.016 | [7] -0.001 | [8] 0.032 | [9] -0.028 | [10] -0.038
